The source of these data is the supplement of paper PMC10503962.

Structures are written as SMILES.

The test concerns Trichuris muris adult worms. The test is described as follows: mean motility score (Paragon pixel variance) of adult worms (arbitrary units); higher = more motile worms, i.e. less anthelmintic effect; extreme values may be limits of the assay. Particulars: 100 µM; 24 h. A digest of the protocol: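 In 96-well plates, one adult Trichuris muris worm from infected NOD SCID mice went into each well with 100 μL RPMI-1640, antibiotics and drug at 100 μM (1% v/v DMSO). After 24 h at 37°C and 5% CO2, the plates were filmed on an automated phenotyping platform. Paragon pixel-variance analysis gave the motility score, which was averaged across replicate wells.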
In turn, `CS(=O)(=O)CCNCc1ccc(-c2ccc3ncnc(Nc4ccc(OCc5cccc(F)c5)c(Cl)c4)c3c2)o1` [lapatinib] registered a mean motility score of 999.

For the compound `N=C(N)NC(=N)NCCc1ccccc1` [phenformin], the mean motility score is 4260.

For the compound `CC(=O)OC[C@H]1O[C@@H](n2ncc(=O)[nH]c2=O)[C@H](OC(C)=O)[C@@H]1OC(C)=O` [azaribine], the mean motility score came to 3970. The figure for `NS(=O)(=O)c1cc2c(cc1C(F)(F)F)NCNS2(=O)=O` [hydroflumethiazide] is 1060; for `CN1CCc2cccc3c2[C@H]1Cc1ccc(O)c(O)c1-3` [apomorphine] it is 2320. `CN(C)C(=N)N=C(N)N.Cl` [metformin hydrochloride] had a mean motility score of 4240. Take `Cc1ccc(Nc2nccc(N(C)c3ccc4c(C)n(C)nc4c3)n2)cc1S(N)(=O)=O` [pazopanib]: the mean motility score came out at 1830. The figure for `CC(=O)Oc1cccc2c1C(=O)c1c(OC(C)=O)cc(C(=O)O)cc1C2=O` [diacerein] is 0.

`CN(C/C=C/C#CC(C)(C)C)Cc1cccc2ccccc12` [terbinafine] returned a mean motility score of 4560.

For `C[C@@H](C(=O)O)c1ccc(-c2ccccc2)c(F)c1` [tarenflurbil], the mean motility score was determined as 2130. The figure for `c1cnc(N2CCN(Cc3ccc4c(c3)OCO4)CC2)nc1` [piribedil] is 1950. The figure for `CC(N/C(=N/C#N)Nc1ccncc1)C(C)(C)C.O` (centres undefined) [pinacidil monohydrate] is 2490. With `O=C(O)c1ccc2ccccc2c1O.OCc1cc(C(O)CNCCCCCCOCCCCc2ccccc2)ccc1O` (centres undefined) [salmeterol xinafoate] the figure was 0. In the case of `N=C(N)NCCC[C@H](N)C(=O)O` [arginine], the mean motility score stood at 2980. As to `O=C1C(O)=C([C@H]2CC[C@H](c3ccc(Cl)cc3)CC2)C(=O)c2ccccc21` [atovaquone], the mean motility score turned out to be 1650. With `NCCc1ccc(O)c(O)c1` [dopamine] the figure was 3440; with `O=C(CCCCCCC(=O)Nc1ccccc1)NO` [vorinostat], 1260. With `O=C(O)Cc1ccc(-c2ccccc2)cc1` [felbinac], the mean motility score stood at 3440.

With `Nc1ccc(S(=O)(=O)Nc2ncccn2)cc1` [sulfadiazine], the mean motility score was 2030. In the case of `C/C=C(/C(=C/C)c1ccc(O)cc1)c1ccc(O)cc1` [dienestrol], the mean motility score worked out at 3590. The figure for `COc1cc2nc(N(C)CCCNC(=O)C3CCCO3)nc(N)c2cc1OC` (centres undefined) [alfuzosin] is 2420; for `NS(=O)(=O)c1cc2c(cc1Cl)NC(CSCc1ccccc1)=NS2(=O)=O` [benzthiazide] it is 3040; for `CN1CCC[C@H]1c1cccnc1` [nicotine] it is 0. With `c1ccc2c(CC3=NCCN3)cccc2c1` [naphazoline] the figure was 4300.
